Each structure is given as a SMILES string. Among all 16,000 compounds or so, about 2,600 (16%) were called active. Roughly 20% stayed inconclusive and do not appear here. Only a sample is shown. Unmarked numbers belong to inactive results. Calls follow the shape of the dose curve; as a rule, active = well fitted curve in the direction sought with a large enough effect; inconclusive = small, poorly fitted or top-dose-only effect, or effect the other way; inactive = no such curve, though single readings can be large or run the other way.
% is scaled to controls: 0 for no effect and ±100 for the full control effect.

Cytochrome P450 2D6 (Homo sapiens), sequence (P10635 whole entry, looked up): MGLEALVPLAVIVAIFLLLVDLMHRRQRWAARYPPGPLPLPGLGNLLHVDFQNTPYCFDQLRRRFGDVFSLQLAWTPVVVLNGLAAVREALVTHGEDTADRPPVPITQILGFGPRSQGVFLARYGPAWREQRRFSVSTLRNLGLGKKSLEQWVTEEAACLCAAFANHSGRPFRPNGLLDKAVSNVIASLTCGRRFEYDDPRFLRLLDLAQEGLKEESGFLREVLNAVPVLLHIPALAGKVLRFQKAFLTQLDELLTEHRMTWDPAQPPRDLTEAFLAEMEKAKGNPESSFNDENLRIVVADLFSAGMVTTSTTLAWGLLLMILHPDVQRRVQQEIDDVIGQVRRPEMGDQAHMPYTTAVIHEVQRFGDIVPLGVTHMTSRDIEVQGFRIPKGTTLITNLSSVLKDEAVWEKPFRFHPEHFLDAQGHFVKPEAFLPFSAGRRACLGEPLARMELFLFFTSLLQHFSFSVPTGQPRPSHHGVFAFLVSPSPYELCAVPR

The assay addresses Cytochrome P450 2D6 (Homo sapiens) (UniProt P10635). The assay can be described thus: Cytochrome panel assay with activity outcomes. The following applies: recombinant CYP, pro-luciferin dealkylation, luminescence, p450-cyp2d6; series mostly up to 57.1 µM.
Turning to `CC(=O)OC[C@@H]1O[C@@H](O/N=C2/C[C@@H](O)[C@@H](O)[C@@H]3[C@@H]4C(=O)N(Cc5ccccc5)C(=O)[C@H]4CC[C@@H]23)[C@H](OC(C)=O)[C@H](OC(C)=O)[C@@H]1OC(C)=O`, the AC50 is 3.98 µM (active).

As for `COc1ccc(C(NC(=O)c2ccc(-c3ccccc3)cc2)c2ccccc2)cc1` (stereo unspecified), the AC50 entry is “inactive”.

On to `CCS(=O)(=O)N1CCC(C(=O)NCC2CCCO2)CC1` (stereo unspecified), for which the AC50 result is “inactive”.

With `O=C1CCC(c2ccc(-n3ccnc3)cc2)=NN1`, the half-maximal activity concentration (AC50) was 2.51 µM (active).

As to `COc1ccc(N2CCN(C(=N)/C(C(C)=O)=C(\C)O)CC2)cc1`, the AC50 result was “inactive”.

Consider `CCC(C)C(NS(=O)(=O)c1ccc(C)cc1)C(=O)Oc1ccc2c3c(c(=O)oc2c1)CCC3` (stereo unspecified), for which the AC50 result is “inactive”.

For `c1ccc2c[n+](Cc3ccnc4ccccc34)ccc2c1`, the concentration at half-maximal activity (AC50) was 3.16 µM (active).

For the molecule `COC(=O)C(C)Sc1ccc2nnc(-c3ccc(F)cc3)n2n1` (stereo unspecified), the AC50 entry is “inactive”.

Consider `C[C@@H](C(=O)NCCc1c[nH]c2ccccc12)[C@H]1C[C@]1(C)[C@H](NC(=O)OCc1ccccc1)c1ccccc1`, for which the AC50 was 2 µM (active).

For the molecule `CC(=O)N(O)CCCCCNC(=O)CCC(=O)N(O)CCCCCNC(=O)CCC(=O)N(O)CCCCCN`, the AC50 entry is “inactive”.

In the case of `O=c1[nH][nH]c(C(F)(F)F)c1C=Nc1ccccc1`, the AC50 result is “inactive”.

In the case of `Cc1cc(C(F)F)n2ncc(C(=O)NCc3ccccc3C(F)(F)F)c2n1`, the AC50 was 5.01 µM (active).

For `COc1ccc(C(C(=O)NC2CCCCC2)N(C(=O)CCCC(=O)Nc2ccccn2)c2ccc3c(c2)OCCO3)cc1` (stereo unspecified), the AC50 entry is “inactive”.

`O=C1N=C(N2CCOCC2)S/C1=C\C=C/c1ccccc1`: the AC50 entry was “inactive”.

With `N#Cc1sc2nc(-c3cccs3)cc(-c3ccc(Cl)cc3)c2c1N`, the AC50 entry was “inactive”.

Turning to `O=C(NCCc1ccccc1)C(=O)NN=C1CCCC1`, the AC50 result is “inactive”.

In the case of `Cc1cc(-c2c(C)[nH]n(-c3ccccc3)c2=O)n(-c2ccccc2)n1`, the AC50 result was “inactive”.

As to `O=C(NCc1n[nH]c(=S)n1-c1ccccc1)c1ccc(S(=O)(=O)N2CCOCC2)cc1`, the AC50 entry is “inactive”.

As to `CCOC(=O)Nc1nc(-c2ccccc2)c(C)s1`, the activity, negative = inhibition is 1.52% [at 11.4 µM].

As for `Cc1cccn2c(=O)c(/C=N/O)c(N3CCCC3)nc12`, the AC50 result was “inactive”.

As to `CCCCCCCCCn1cc(C(C)=O)c(=O)[nH]c1=O`, the AC50 result was “inactive”.

For `Oc1ccc2ccccc2c1CN(Cc1c(O)ccc2ccccc12)C1CCCCC1`, the AC50 was 0.631 µM (active).

Regarding `Cc1ccc(NC(=S)NC2CCCC2)cc1`, the AC50 result is “inactive”.

In the case of `CC(=O)c1c(C)[nH]c(C(=O)COc2ccc(C#N)cc2)c1C`, the AC50 result was “inactive”.

With `CCOC(=O)C(C)n1cnc2c(oc3ccccc32)c1=O` (stereo unspecified), the AC50 entry was “inactive”.

`CSc1nncc(-c2ccc(F)c(F)c2)n1`: the AC50 entry is “inactive”.

Regarding `N#CCCn1c(=O)c(CCc2ccccc2)nc2cnc(Oc3cccc(Cl)c3)nc21`, the AC50 result is “inactive”.

Turning to `CCOc1ccc(C(CC(=O)O)NC(=O)COc2ccccc2)cc1` (stereo unspecified), the AC50 result was “inactive”.

Turning to `Cc1ccc(S(=O)(=O)NCCn2c(C)cc3ccccc32)cc1`, the AC50 was 8.91 µM (active).

Regarding `O=c1[nH]cc(CS(=O)(=O)Cc2c[nH]c(=O)[nH]c2=O)c(=O)[nH]1`, the activity, negative = inhibition is -1.45% [at 11.4 µM].

With `Nc1ncnc2c1nc(-c1ccccc1)n2[C@H]1O[C@@H](CO)[C@@H](O)[C@H]1O`, the activity, negative = inhibition was 11.6% [at 11.4 µM].

`COC(=O)[C@@]1(Cc2ccc(F)cc2)[C@@H]2[C@@H](CC(=O)[C@H]2CC(=O)C(=O)N(C)C)CN1C(=O)c1ccccc1`: the AC50 result is “inactive”.

As for `S[C@@H]1CCCN(Cc2ccccc2)C1`, the half-maximal activity concentration (AC50) was 0.794 µM (active).

For the molecule `O=C1NC(=O)[C@@](Cc2ccccc2)(c2cccnc2)N1`, the activity, negative = inhibition was 1.34% [at 11.4 µM].

On to `Oc1ccccc1-c1cc(-c2ccccc2)no1`, for which the AC50 entry was “inactive”.

For the molecule `C=C(NC(=O)C(=C)NC(=O)c1csc(C2=N[C@@H]3c4csc(n4)[C@@H]4NC(=O)c5csc(n5)[C@@H]([C@](C)(O)[C@H](C)O)NC(=O)[C@@H]5CSC(=N5)/C(=C/C)NC(=O)[C@@H]([C@H](C)O)NC(=O)c5csc(n5)[C@]3(CC2)NC(=O)[C@@H](C)NC(=O)C(=C)NC(=O)[C@@H](C)NC(=O)[C@@H]([C@@H](C)CC)N[C@H]2C=Cc3c([C@H](C)O)cc(nc3[C@@H]2O)C(=O)O[C@H]4C)n1)C(N)=O`, the AC50 result was “inactive”.

Turning to `COc1ccccc1CNc1ncnc2ccc(-c3ccccc3CN(C)C)cc12`, the half-maximal activity concentration (AC50) is 2.51 µM (active).

On to `CO[C@H]1COC(=O)[C@H]2CCCN2C(=O)[C@@H](C)COC(=O)C/C=C\[C@@H]1C`, for which the activity, negative = inhibition is 19.9% [at 11.4 µM].

In the case of `CCOc1ccc(Cl)cc1CNCCNCC(C)O` (stereo unspecified), the half-maximal activity concentration (AC50) is 3.16 µM (active).

With `COc1ccc2[nH]cc(CCNc3ncncc3-c3ccccc3OC)c2c1`, the AC50 is 1.26 µM (active).

Take `CCSc1nnc2n(N)c(=O)c3ccccc3n12`: the AC50 entry was “inactive”.

Consider `Cc1cc(=O)c2cc(Cl)ccc2[nH]1`, for which the AC50 result is “inactive”.

For `Nc1nc(SCC(=O)O)[nH]c(=O)c1N`, the activity, negative = inhibition is 11% [at 11.4 µM].

With `Nc1nc2c(ncn2COC(CO)CO)c(=O)[nH]1`, the AC50 result is “inactive”.

Turning to `Cc1ccc(C)c(Cn2c(C(=O)OC(C)C)cc3c2ccn3C)c1`, the AC50 result was “inactive”.

Regarding `O=C(Nc1ncn[nH]1)c1ccc([N+](=O)[O-])cc1[N+](=O)[O-]`, the AC50 result is “inactive”.

Regarding `Cc1ccc(NNS(=O)(=O)c2ccc(C)cc2)cc1`, the AC50 was 5.62 µM (active).

For `COc1ccccc1CNc1nc(-c2ccccc2CN(C)C)nc2ccccc12`, the concentration at half-maximal activity (AC50) is 10 µM (active).

Regarding `CC(C)(C)C(=O)N1CCc2cc(-c3csc(N)n3)ccc21`, the AC50 entry is “inactive”.

For `CO[C@H]1COC(=O)C/C=C\[C@@H](C)COC(=O)[C@@H](C)NC(=O)C/C=C\[C@@H]1C`, the activity, negative = inhibition is 1.11% [at 11.4 µM].

Take `CCOC(=O)CSC1=C(C#N)C(C)C2=C(CCCC2=O)N1` (stereo unspecified): the AC50 result is “inactive”.

Regarding `CN1CCc2cc(Cl)c(O)cc2[C@H](c2ccccc2)C1`, the AC50 is 0.631 µM (active).

Consider `Cn1c(=O)c2cn(-c3ccccc3)cc2n(C)c1=O`, for which the AC50 entry is “inactive”.

As for `NC1=C2NC=N[C@@H]2N(C/C=C\c2ccccc2)C=N1`, the activity, negative = inhibition was -12.6% [at 11.4 µM].

Consider `CCC1(c2ccccc2)C(=O)NCNC1=O`, for which the AC50 entry was “inactive”.

In the case of `Cc1ccc(/C=N/NC(=O)Cn2nccc2C)o1`, the AC50 entry was “inactive”.

With `O=C(O)c1nnsc1COCc1ccccc1`, the activity, negative = inhibition is 7.15% [at 11.4 µM].

Regarding `O=c1ccc(Oc2nc(N3CCOCC3)nc(N3CCOCC3)n2)n[nH]1`, the AC50 entry is “inactive”.

For the molecule `CCOC(=O)N/N=C/c1ccc(C)o1`, the AC50 entry is “inactive”.

As for `Cc1ccc(NC(=O)c2nnn(-c3cc(C)cc(C)c3)c2N)cc1`, the AC50 entry is “inactive”.

For `C1=C(CN2CCOCC2)COc2c1cccc2OC[C@@H]1CNCCO1`, the AC50 result is “inactive”.

For the molecule `COc1ccc2c(c1)C(c1ccc([N+](=O)[O-])cc1)=NNC(c1ccco1)=N2`, the AC50 was 11.2 µM (active).

As for `CCCCCC(=O)N1CC2(CC(c3cccc(NC(=O)c4ccccc4)c3)=NO2)C[C@@H]1C(N)=O` (stereo partly specified), the AC50 entry was “inactive”.

Turning to `COc1cc(OC)c(C#N)c(S(=O)(=O)Cc2ccccc2)c1`, the AC50 result is “inactive”.

Turning to `COC(=O)[C@@]1(Cc2ccccc2)[C@H]2c3cc(C(=O)N4CCCC4)n(CC4CC4)c3C[C@H]2CN1C(=O)c1ccccc1`, the AC50 result was “inactive”.

`CSc1nnc(-c2sccc2OCc2ccccc2)n1C`: the AC50 entry was “inactive”.

Consider `CC(C)C(=O)Cc1ccc2ccccc2n1`, for which the activity, negative = inhibition was 5.06% [at 11.4 µM].

As for `CC[N+](C)(CC)CCC[n+]1c(-c2ccccc2)c2cc(N)ccc2c2ccc(N)cc21`, the AC50 was 6.31 µM (active).

For `CN(C)CCNCCN`, the activity, negative = inhibition is 8.7% [at 11.4 µM].

`CC(=O)OC[C@@H]1O[C@H](CCO/N=C(\C)CCN2CCc3nc(-c4ccccc4)c(-c4ccccc4)cc3C2)C=C[C@@H]1OC(C)=O`: the activity, negative = inhibition is -10.6% [at 11.4 µM].

With `FC(F)(F)c1ccc(/C=N/N2CCN(Cc3cccc4ccccc34)CC2)cc1`, the AC50 entry was “inactive”.

As to `Cc1ccccc1S(=O)(=O)O[C@@H]1NS(=O)(=O)c2ccccc21`, the activity, negative = inhibition was 6.51% [at 11.4 µM].

With `C=CCNC(=S)N1CCN(c2ncc3c(=O)c(C(=O)O)cn(CC)c3n2)CC1`, the AC50 entry is “inactive”.

With `CCCC1C(=O)N(c2ccccc2)C1c1ccccc1` (stereo unspecified), the AC50 entry is “inactive”.

Consider `CC1=C(CC(=O)O)c2cc(F)ccc2/C1=C\c1ccc(S(C)=O)cc1` (stereo unspecified), for which the AC50 entry was “inactive”.

Consider `O=c1c(-c2ccccc2)nc2cnc(N3CCOCC3)nc2n1Cc1cccs1`, for which the AC50 entry is “inactive”.

On to `COc1cc2c(cc1OC)-c1cc(NCc3ccccn3)nc(=O)n1CC2`, for which the AC50 result was “inactive”.

Take `Cc1nnc(S(=O)(=O)c2ccc(N=Nc3c(N)nc(N)nc3N)cc2)s1`: the activity, negative = inhibition is 18% [at 11.4 µM].

Regarding `CS(=O)(=O)N1CCC2(CC1)CN(c1ccncc1)C2`, the AC50 entry is “inactive”.

In the case of `CC1CCN(CC[C@@H]2CCCN2S(=O)(=O)c2cccc(O)c2)CC1`, the half-maximal activity concentration (AC50) is 15.8 µM (active).

As for `COc1ccc(NC(=O)N2CCC3(CC2)CCN(C(=O)c2cccn2C)CC3)cc1`, the AC50 result is “inactive”.

Usually AC50 stands for the concentration giving half of the maximal activity seen.
